# From the supplement of paper PMC9262897, “Low-cost anti-mycobacterial drug discovery using engineered E. coli” (Nature Communications, 2022)
# Counter-ions that a name gives are not always drawn. ± gives the standard deviation of the averaged measurements.
# Test system: E. coli TESEC Mtb Alr
# Assay: growth (OD600 after 10 h); higher = more growth (less inhibition)
# Details: arabinose 10000000 nM; compound 0.1 mM; raw OD600 reference: median of DMSO wells […], cell-free background 0.052
# Procedure: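 TESEC Mtb Alr E. coli (ΔaraC ΔtolC ΔentC Δalr ΔdadX, arabinose-inducible Mtb Alr) or the Alr+ wild-type control strain, grown in defined M9-fructose medium without D-alanine in 96-well plates with Prestwick library compounds at 0.1 mM and 1% DMSO. Low Alr induction is 0.1 µM arabinose and high induction is 10 mM arabinose.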
row,Structure (SMILES),growth
1,C[C@@H]1C[C@H]2[C@@H]3C[C@H](F)C4=CC(=O)C=C[C@]4(C)[C@@]3(F)[C@@H](O)C[C@]2(C)[C@@]1(O)C(=O)COC(=O)C(C)(C)C [Flumethasone pivalate],0.373 ± 0.025
2,COc1cc(C(=O)NC2CCCNC2)cc(OC)c1OC (stereo not given) [Troxipide],0.359 ± 0.038
3,"COCCc1ccc(OCC(O)CNC(C)C)cc1 (racemic) [Metoprolol-(+,-) (+)-tartrate salt]",0.3498 ± 0.0028
4,CC(Oc1c(Cl)cccc1Cl)C1=NCCN1 (stereo not given) [Lofexidine],0.331 ± 0.032
5,N#CC(c1ccc(Cl)cc1)c1c(Cl)cc(-n2ncc(=O)[nH]c2=O)cc1Cl (stereo not given) [Diclazuril],0.0529 ± 0.00089
6,Cc1cc(C(C)(C)CC(C)(C)C)ccc1OCCOCC[N+](C)(C)Cc1ccccc1 [Methyl benzethonium chloride],0.0529 ± 0.0018
7,CC(=O)CC(c1ccc([N+](=O)[O-])cc1)c1c(O)c2ccccc2oc1=O (stereo not given) [Acenocoumarol],0.323 ± 0.024
8,COCC1=C(C(=O)OC(C)OC(=O)OC(C)C)N2C(=O)[C@@H](NC(=O)/C(=N\OC)c3csc(N)n3)[C@H]2SC1 (stereo not given in full) [Cefpodoxime proxetil],0.278 ± 0.016
9,CC(=O)OCC(=O)[C@@]12OC(C)(C)O[C@@H]1C[C@H]1[C@@H]3C[C@H](F)C4=CC(=O)C=C[C@]4(C)[C@@]3(F)[C@@H](O)C[C@@]12C [Fluocinonide],0.344 ± 0.033
10,COc1ccc([C@@H]2Sc3ccccc3N(CCN(C)C)C(=O)[C@@H]2OC(C)=O)cc1 [Diltiazem hydrochloride],0.3 ± 0.013
11,CC(=O)N[C@@H](CC(=O)N[C@@H](CCC(=O)O)C(=O)O)C(=O)O [Spaglumic acid],0.327 ± 0.0062
12,Cc1ccnc(NS(=O)(=O)c2ccc(N)cc2)n1 [Sulfamerazine],0.334 ± 0.0087
13,N=c1nc(N2CCCCC2)cc(N)n1O [Minoxidil],0.379 ± 0.034
14,COc1ccc2c(c1)c(CC(=O)O)c(C)n2C(=O)c1ccc(Cl)cc1 [Indomethacin],0.143 ± 0.0065
15,CN1CC2c3ccccc3Oc3ccc(Cl)cc3C2C1 (stereo not given) [Asenapine maleate],0.266 ± 0.0045
